Inconclusive results are not listed. The source made the active and inactive calls. Unless noted, calls come from the whole dose curve; as a rule, active = well fitted curve in the direction sought with a large enough effect; inconclusive = small, poorly fitted or top-dose-only effect, or another doubt; inactive = no such curve, though single readings can be large; an effect the other way counts as inactive or inconclusive.
Experiments:
[1] = Cell Viability - BJ (AID 421; calls by dose curve;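 note: potency is the fitted concentration of half-maximal effect; cells exposed to compound for 40 hours at 37 °C before readout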); settings: BJ fibroblast viability, qHTS
Procedure, shortened: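 Luminescent ATP signal (CellTiter-Glo, 20 min at room temperature) served as the read-out of viable BJ cells after 40 hours of compound treatment. Responses were scaled between DMSO and 100 uM tamoxifen, and AC50 values were obtained by Hill modeling.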

[2] = Cell Viability - Hek293 (AID 427;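 active = compounds whose dose-response curve shows a full or clear partial loss of cell viability, called from curve shape rather than a numeric limit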;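 note: potency is the fitted concentration of half-maximal effect; cells exposed to compound for 40 hours at 37 °C before reading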); settings: qHTS
Procedure, shortened: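 Luminescent ATP read-out (CellTiter-Glo, 20 min RT) after 40 hr compound exposure at 37 °C in complete medium. Signal normalized to DMSO (basal) and 100 uM tamoxifen (100% inhibition); concentration-response fitted with the standard Hill equation to give AC50.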

[3] = Cell Viability - HepG2 (AID 433; calls by dose curve;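 note: potency is the fitted concentration of half-maximal effect; potency for ATP loss meaning cytotoxicity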); settings: qHTS
Procedure, shortened: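 ATP luminescence (CellTiter-Glo) after 40 h compound exposure, 37 °C, HepG2, 1500 cells/well, complete medium. Normalized: DMSO = basal, 100 uM tamoxifen = 100% inhibition. AC50 via standard Hill equation.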

[4] = Cell Viability - MRC5 (AID 434; calls by dose curve;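 note: potency is the fitted concentration of half-maximal effect; potency reflects cytotoxicity seen as loss of intracellular ATP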); settings: MRC5 lung fibroblast viability, qHTS
Procedure, shortened: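 MRC5 normal human lung fibroblasts, 1500 cells/well, exposed to compound for 40 hr at 37 C. Cellular ATP was read by CellTiter-Glo luminescence; data normalized to DMSO and 100 uM tamoxifen, with AC50 from Hill fits.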

[5] = Cell Viability - SK-N-SH (AID 435; calls by dose curve; note: potency is the fitted concentration of half-maximal effect); settings: SK-N-SH neuroblastoma cell viability qHTS
Procedure, shortened: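 CellTiter-Glo ATP luminescence, 20 min RT read; cells pre-plated 5 hr, compound 40 hr at 37 °C, 1500 cells/well, complete medium. Normalized DMSO = 0, 100 uM tamoxifen = 100% inhibition; Hill-fit AC50.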

[6] = target: Mitogen-activated protein kinase 10 (Mus musculus) (UniProt Q61831); assay: JNK3 AlphaScreen Assay (AID 530; active = well fitted curve in either direction with a large enough effect, not every such curve was filed as active;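 note: kinase came from lysate of stimulated human HepG2 cells; signal reports phosphorylation of biotinylated GST-cJun 1-79 at Ser73 with 10 µM ATP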)
Procedure, shortened: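 qHTS format: compounds tested as titrations against IL-1beta/TNF-alpha-activated HepG2 lysate JNK3 with biotin-GST-cJun substrate and 10 uM ATP at room temperature. Loss of anti-phospho-cJun AlphaScreen signal indicates inhibition.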

[7] = Cell Viability - N2a (AID 540); settings: N2a mouse neuroblastoma cell viability; activity change, negative = cytotoxicity: at 92.2 µM (top of the series); note: potency is the fitted concentration of half-maximal effect; nearly all actives have a fitted effect of over 45% in size
Procedure, shortened: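 First, 1500 N2a cells per well incubate 5 hr at 37 °C; next, compounds are added and incubated 40 hr at 37 °C; finally CellTiter-Glo is added and luminescence read after 20 min, with AC50 derived by Hill modeling.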

[8] = Cell Viability - NIH 3T3 (AID 541); settings: NIH 3T3 cell viability, qHTS; activity change, negative = cytotoxicity: at 92.2 µM (top of the series); note: potency is the fitted concentration of half-maximal effect; nearly all actives have a fitted effect of over 25% in size
Procedure, shortened: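 AC50 values reflect concentration-dependent loss of intracellular ATP in NIH 3T3 cells after 40 hr treatment in complete culture medium, quantified by luciferase-based luminescence.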

[9] = Cell Viability - HUV-EC-C (AID 542); note: potency is the fitted concentration of half-maximal effect; nearly all actives have a fitted effect of over 35% in size
Procedure, shortened: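 Decrease in cellular ATP, quantified by luciferase luminescence, reflects toxicity in normal human vascular endothelial HUV-EC-C cells given compound for 40 hr in complete culture medium. Values are AC50s from concentration-response curves.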

[10] = Cell Viability - H-4-II-E (AID 543); note: potency is the fitted concentration of half-maximal effect; nearly all actives have a fitted effect of over 35% in size
Procedure, shortened: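 Here, cytotoxicity is measured in the rat hepatoma line H-4-II-E as loss of intracellular ATP after 40 hr compound treatment, detected by luciferase luminescence.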

[11] = Cell Viability - SH-SY5Y (AID 544); settings: SH-SY5Y neuroblastoma cell viability; viability change, negative = cytotoxic: at 92.2 µM (top of the series); note: potency is the fitted concentration of half-maximal effect; nearly all actives have a fitted effect of over 55% in size
Procedure, shortened: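 Cytotoxicity is scored as a concentration-dependent fall in intracellular ATP in human SH-SY5Y cells treated 40 hr in complete culture medium. Potency is expressed as AC50 from a Hill equation fit.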

[12] = Cell Viability - Renal Proximal Tubule (AID 545); settings: renal proximal tubule cells viability, primary cells of rat origin; activity change, negative = cytotoxicity: at 91.7 µM (top of the series); note: potency is the fitted concentration of half-maximal effect; nearly all actives have a fitted effect of over 40% in size
Procedure, shortened: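 Rat kidney proximal tubule cells, freshly isolated; 1000 cells/well, 5 hr settle, compound 40 hr 37 °C. CellTiter-Glo 20 min RT, luminescence read. AC50 by standard Hill fit.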

[13] = Cell Viability - Mesenchymal (AID 546); settings: mesenchymal cells viability, qHTS; activity change, negative = cytotoxicity: at 91.7 µM (top of the series);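 note: potency is the fitted concentration of half-maximal effect; cells exposed to compound for 40 hours before reading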
Procedure, shortened: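 Human kidney mesenchymal cells from normal renal glomeruli, 1000 cells/well, rested 5 hr at 37 °C, then treated 40 hr at 37 °C in complete medium. Cellular ATP read by CellTiter-Glo luminescence; AC50 from Hill-equation fits.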

[14] = Cellular Toxicity (caspase-3) HepG2 (AID 654); note: potency is the fitted concentration of half-maximal effect
Procedure, shortened: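 qHTS, HepG2, 1500 cells/well, complete medium; cpd 16 h 37 °C; Caspase-Glo 3/7, 20 min RT; lum. Norm: DMSO vs 100 uM tamoxifen; AC50 Hill fit.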

[15] = Cellular Toxicity (caspase-3) Jurkat (AID 655); settings: Jurkat caspase-3 activation, luminescence; caspase-3 activation: at 92.2 µM (top of the series), DMSO = 0%, tamoxifen = 100%;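 note: potency is the fitted concentration of half-maximal effect; cells exposed to compound for 16 h at 37 °C before reading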
Procedure, shortened: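 Luminescent caspase-3/7 readout (aminoluciferin substrate cleavage) in human T-cell leukemia Jurkat cells after 16 hr compound exposure. Concentration-response normalized to DMSO and 100 uM tamoxifen; AC50 by standard Hill equation.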

[16] = Cellular Toxicity (caspase-3) BJ (AID 658); settings: Potency: caspase-3 activation; note: potency is the fitted concentration of half-maximal effect
Procedure, shortened: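 BJ human foreskin fibroblasts, 1000 cells/well, treated 16 hours at 37 °C in complete medium; caspase 3/7 activity by Caspase-Glo luminescence after 1 hr at room temperature. Normalized to DMSO and 10 uM staurosporine; AC50 from Hill fits.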

[17] = Cellular Toxicity (caspase-3) NIH 3T3 (AID 666);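 note: potency is the fitted concentration of half-maximal effect; caspase signal read after 16 h compound exposure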
Procedure, shortened: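 Concentration-response qHTS in NIH 3T3 mouse fibroblasts scores caspase-3/7 activation as rising luminescence after 16 hr compound exposure. Signals are scaled between DMSO-only and 100 uM tamoxifen.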

[18] = target: Cytochrome P450 3A4 (Homo sapiens) (UniProt P08684); assay: qHTS Assay for Inhibitors and Substrates of Cytochrome P450 3A4 (AID 884); note: potency is the fitted concentration of half-maximal effect; nearly all actives have a fitted effect of over 50% in size
Chain of Cytochrome P450 3A4 (Homo sapiens) (P08684 whole entry, looked up): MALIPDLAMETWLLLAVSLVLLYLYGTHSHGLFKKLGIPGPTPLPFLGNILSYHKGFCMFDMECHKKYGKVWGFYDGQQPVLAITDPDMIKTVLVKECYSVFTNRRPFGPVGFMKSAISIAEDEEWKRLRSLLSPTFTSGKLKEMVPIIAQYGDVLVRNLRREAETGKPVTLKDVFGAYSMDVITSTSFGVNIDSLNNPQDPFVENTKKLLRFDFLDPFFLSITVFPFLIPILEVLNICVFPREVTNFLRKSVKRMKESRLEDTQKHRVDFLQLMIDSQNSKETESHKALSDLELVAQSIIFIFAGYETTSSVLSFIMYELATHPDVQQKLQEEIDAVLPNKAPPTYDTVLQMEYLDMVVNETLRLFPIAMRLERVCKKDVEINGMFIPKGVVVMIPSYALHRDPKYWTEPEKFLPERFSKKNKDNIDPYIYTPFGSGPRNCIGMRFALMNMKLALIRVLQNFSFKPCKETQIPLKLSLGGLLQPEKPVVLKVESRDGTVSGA
Procedure, shortened: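 20 nM human CYP3A4 with 25 uM Luciferin-PPXE (at KM) in 200 mM KPO4, preincubated 10 min with compound; NADPH regeneration started a 60 min RT reaction. Luciferin detected by luminescence, normalized to 57 uM ketoconazole as full inhibition.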

[19] = target: Cytochrome P450 3A4 (Homo sapiens) (UniProt P08684); assay: qHTS Assay for Activators of Cytochrome P450 3A4 (AID 885); note: nearly all actives have a fitted effect of over 65% in size
Procedure, shortened: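 20nM CYP3A4 + 25uM Luciferin-PPXE (=KM), 200mM KPO4; cpd 10 min RT; NADPH regen, 60 min RT; stop w/ detection buffer, 20 min; luminescence. Normalized to 57 uM ketoconazole.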

[20] = Cell Viability - LYMP2-001 (AID 921); note: potency is the fitted concentration of half-maximal effect; nearly all actives have a fitted effect of over 70% in size
Procedure, shortened: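 CellTiter-Glo luminescence (intracellular ATP) after 24 hr compound exposure at 37 C, 2500 lymphoblastoid cells/well in complete medium. AC50 fitted with standard Hill equation; tetraoctylammonium bromide positive control.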

[21] = MultiTox-Fluor Cytotoxicity Assay - LYMP1-001 - Dead Cells (AID 946);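 note: potency is the fitted concentration of half-maximal effect; cells exposed to compound for 16 h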
Procedure, shortened: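 AC50 from Hill fit of concentration-response; data normalized to DMSO (basal) and 15 uM tetraoctylammonium bromide (100%). LYMP1-001 lymphoblastoid cells, 2500/well, 16 hr compound at 37 C; dead-cell protease fluorescence, Ex/Em 485/520.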

[22] = MultiTox-Fluor Cytotoxicity Assay - LYMP1-001 - Live Cells (AID 947); note: potency is the fitted concentration of half-maximal effect
[23] = Cell Viability - LYMP1-002 - Assay at 16 hr (AID 948); note: potency is the fitted concentration of half-maximal effect
Procedure, shortened: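 LYMP1-002 human lymphoblastoid cells, 2500/well; 5 hr 37 C; cpd 16 hr 37 C; CellTiter-Glo 30 min RT; luminescence (ATP). Concentration-response, Hill-fit AC50. Pos ctrl tetraoctylammonium bromide.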

[24] = MultiTox-Fluor Cytotoxicity Assay - LYMP1-002 - Live Cells (AID 955);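 note: potency is the fitted concentration of half-maximal effect; cells exposed to compound for 16 hours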
Procedure, shortened: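 Cytotoxicity in the human lymphoblastoid line LYMP1-002 is measured as loss of live-cell protease activity after 16 h treatment in complete culture medium. AC50 is derived from Hill-equation fits of qHTS concentration-response data.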

[25] = MultiTox-Fluor Cytotoxicity Assay - LYMP1-002 - Dead Cells (AID 960); note: potency is the fitted concentration of half-maximal effect; nearly all actives have a fitted effect of over 60% in size
Procedure, shortened: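 Acute cytotoxicity in a human lymphoblastoid line is scored as rising dead-cell protease signal after 16 hr exposure at 37 C, measured fluorometrically (485/520).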

[26] = MultiTox-Fluor Cytotoxicity Assay - LYMP1-003 - Dead Cells (AID 961);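 note: potency is the fitted concentration of half-maximal effect; cells exposed to compound for 16 h at 37 °C; nearly all actives have a fitted effect of over 70% in size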
Procedure, shortened: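 Human lymphoblastoid LYMP1-003 cells (2500/well) were treated with compounds for 16 hr at 37 C in complete medium. Dead-cell protease release was read by bis-AAF-R110 fluorescence (Ex/Em 485/520). AC50 came from Hill fits, normalized to DMSO and 15 uM tetraoctylammonium bromide.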

[27] = MultiTox-Fluor Cytotoxicity Assay - LYMP1-003 - Live Cells (AID 962);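 note: potency is the fitted concentration of half-maximal effect; cells exposed to compound for 16 hours at 37 °C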
Procedure, shortened: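 Cells plated at 2500 per well and incubated 5 hr; compounds added and incubated 16 hr at 37 C; MultiTox-Fluor reagent added for 60 min at room temperature; fluorescence of liberated AFC measured at 405/510 nm.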

[28] = Cell Viability - LYMP1-003 - Assay at 24 hr (AID 963); note: potency is the fitted concentration of half-maximal effect
Procedure, shortened: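 Acute toxicity in LYMP1-003 lymphoblastoid cells: 24 hr compound treatment at 37 C, ATP measured with CellTiter-Glo after 30 min at room temperature. AC50 derived by fitting the Hill equation to qHTS titrations.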

[29] = Cell Viability - LYMP1-003 - Assay at 40 hr (AID 964); note: potency is the fitted concentration of half-maximal effect; nearly all actives have a fitted effect of over 60% in size
Procedure, shortened: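 This qHTS cytotoxicity screen treats human lymphoblastoid cells (LYMP1-003) with compounds for 40 hr and quantifies cellular ATP via luciferase luminescence.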

[30] = Cell Viability - LYMP2-003 (AID 965);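 note: potency is the fitted concentration of half-maximal effect; cells exposed to compounds for 24 h before reading; nearly all actives have a fitted effect of over 50% in size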
Procedure, shortened: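 CellTiter-Glo luminescence (cellular ATP) after 24 h compound exposure at 37 C in complete medium; 2500 cells/well, 5 h settling beforehand. Concentration-response fitted to standard Hill equation for AC50. Tetraoctylammonium bromide served as positive control.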

[31] = Cell Viability - LYMP2-004 (AID 966); note: potency is the fitted concentration of half-maximal effect; nearly all actives have a fitted effect of over 65% in size
Procedure, shortened: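 Acute toxicity is scored as a concentration-dependent drop in intracellular ATP, quantified by luciferase luminescence, in human lymphoblastoid cells exposed to compound for 24 hr. AC50 derives from Hill-equation modelling.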

[32] = Cell Viability - LYMP2-005 (AID 967); note: potency is the fitted concentration of half-maximal effect
Procedure, shortened: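 Steps: seed 2500 LYMP2-005 cells/well, incubate 5 h at 37 C, add compound, incubate 24 h at 37 C, add CellTiter-Glo, wait 30 min at RT, read luminescence. Concentration-response data fitted to Hill equation for AC50.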

[33] = Cell Viability - LYMP2-009 (AID 968); note: potency is the fitted concentration of half-maximal effect; nearly all actives have a fitted effect of over 55% in size

Measured: Potency

CCCCCCCC[N+](CCCCCCCC)(CCCCCCCC)CCCCCCCC
active: [1] 14.5 µM | [2] 7.17 µM | [3] 4.92 µM | [4] 10.3 µM | [5] 9.44 µM | [7] 3.16 µM | [8] 3.16 µM | [9] 12.6 µM | [10] 12.6 µM | [11] 7.94 µM | [12] 10 µM | [13] 10 µM | [14] 12.6 µM | [15] 12.6 µM | [16] 12.6 µM | [17] 31.6 µM | [18] 12.6 µM | [20] 3.98 µM | [21] 6.31 µM | [22] 10 µM | [23] 6.31 µM | [24] 3.98 µM | [25] 3.16 µM | [26] 10 µM | [27] 12.6 µM | [28] 7.94 µM | [29] 3.16 µM | [30] 10 µM | [31] 7.94 µM | [32] 7.94 µM | [33] 3.98 µM
inactive: [6] | [19]
